Results from PubChem BioAssay AID588334 (Broad Institute, 2011).
Hit rate of the full screen: of about 300,000 compounds, about 2,300 (0.77%) were called active.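 How the source made its calls: active means mean activation of at least 80% with every replicate also reaching 80%; inconclusive means mean reaches 80% but some replicate falls short; inactive means the rest.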 The entries come from a sample that favours actives as a whole. Where a SMILES comes first, the peptide text is derived from it. [ ]: non-standard residue; d: D form. ξ: configuration not given here. Ac5c = NC1(C(=O)O)CCCC1; ξS = NC(CO)C(=O)O

assay: MITF-driven TRPM1 luciferase induction in melanoma cells – cell-based, SK-MEL-5, single point, primary screen (AID 588334); conditions: SK-MEL-5 TRPM1-promoter luciferase, 24 h; at 12.5 µM; stronger effect = higher value; % of positive control, neutral wells = 0;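 further: 0% = neutral control wells and 100% = parthenolide positive control wells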

activation, active:
COc1cccc(/C=N/Nc2ccc(Cl)nn2)c1 93.6%
Cc1cccc(NC(=O)COc2ccc(Br)cc2C)n1 198%
N#CC(=C1CCCC1)c1nc(-c2ccc(Cl)cc2)cs1 91.3%
CC1CCCN(c2ccc(C(=O)NCCc3ccccc3)cn2)C1 (centres undefined) 126%
Cc1nc2cc(NCc3cccs3)ccc2n1C 90.7%
COc1cccc(NCCC(=O)c2cccc([N+](=O)[O-])c2)c1 85.6%
COc1cccc2[nH]c(C(=O)NCCc3ccccc3)cc12 110%
Nc1c(C(=O)Nc2ccc3c(c2)OCCO3)nnn1Cc1ccccc1 81.1%
O=C(NCCC1=CCCCC1)c1ccc(-n2cncn2)cc1 83.6%
CS(=O)(=O)N1CCc2nc(-c3ccccc3)sc2C1 92.1%
Cc1nn2cc(-c3ccc(Cl)cc3)cnc2c1Br 132%
COc1ccc(-c2noc(-c3cccc(OC)c3OC)n2)cc1OC 88.3%
CC(=O)c1cccc(NC(=O)Nc2ccc(C)cc2)c1 104%
COC(=O)CCC(=O)N1CCCC(CO)(Cc2ccccc2)C1 (centres undefined) 94.6%
Nc1ccc(-c2nnc(-c3ccc(-c4ccccc4)cc3)o2)cc1 89.1%
CSc1ccccc1NC(=O)c1cnc2sc(C)cn2c1=O 126%
O=C(CSCc1ccccc1)N1CCc2ccccc21 95%
Cc1ccccc1OCC(=O)Nc1ccc2c(c1)ncn2C 152%
Cn1c(SCc2c(F)cccc2Cl)nnc1-c1cnccn1 90.4%
Cc1cc(C)c2nc(NC(=O)C3CCCO3)sc2c1 (centres undefined) 81.4%
COc1ccc2sc(-c3ccc(N(C)C)cc3)c(-c3ccc4cc[nH]c4c3)c2c1 102%
Cc1ccc(NC(=O)Nc2ccc3oc(C)nc3c2)cc1 92.6%

activation, inactive:
CC(=O)Nc1ccc(-c2csc(NC(=O)Nc3ccccc3)n2)cc1 -48.4%
Cc1ccc(NC(=O)C2CCC(C(C)(C)C)CC2)cc1S(=O)(=O)N1CCOCC1 (centres undefined) -5.55%
C=CC[C@@H](Cc1ccc(F)cc1)C(=O)OC[C@H]1CCCN1C(=O)[C@H](CC=C)CC(=O)N(CCO)Cc1ccccc1 12.6%
C=C(C)C(=O)Nc1cccc(C(C)=O)c1 5.72%
COc1ccc(C(=S)Nc2ccccc2)cc1 33.5%
COc1ccc(CCNC(=O)c2ccccc2OCc2ccccc2)cc1 -7.11%
CCCCNC(=O)C(C)N(CCN(C)C)C(=O)CCCCCN1C(=O)NC(c2ccc(Cl)cc2)C(C(=O)OCc2ccccc2)=C1C (centres undefined) -93.7%
COc1ccccc1-c1nnc(NC(=O)c2ccc3ncsc3c2)o1 -3.99%
CCN(CC)CCCC(C)n1c2nc(=O)[nH]c(=O)c-2nc2cc(Cl)ccc21 (centres undefined) -84%
CSc1ccccc1NC(=O)c1cc(Cl)sc1Cl 3.8%
Brc1ccc(-c2nnc(-c3ccccc3)o2)o1 48.3%
CSCCC(NC(=O)COc1ccccc1)C(=O)N1CCN(c2cccc(C(F)(F)F)c2)CC1 (centres undefined) 8.6%
O=C(Nc1ccc(Cl)cn1)c1ccc2c(c1)OCCO2 5.88%
O=C1OCC2=C1C(c1ccc(Cl)cc1)c1cc3c(cc1O2)OCO3 (centres undefined) 3.92%
O=C1NC[C@@H](c2ccccc2)OC(=O)[C@H](Cc2ccc(F)cc2)CC/C=C/C[C@H]1CC(=O)N(CCO)Cc1ccccc1 -2.43%
Nc1cc(=O)n(Cc2ccccc2)c(=O)n1Cc1ccccc1 -2.74%
CSc1ccccc1OCc1cc(C(=O)N(C)CCc2c(C)n[nH]c2C)no1 1.76%
O=C(CNC(=O)c1cc(S(=O)(=O)N2CCOCC2)ccc1N1CCCC1)Nc1ccc(F)c(F)c1 -3.17%
NC(=O)N1CCc2ccccc21 -5.85%
O=Cc1ccc(Oc2cccc(C(F)(F)F)c2)nc1 2.89%
CCC(CO)Oc1cc(NC(=O)c2cccc3ccccc23)c2ncn(C(C)C)c2c1 (centres undefined) -4.63%
Cc1cc(/C=C2\SC(=O)N(C)C2=O)c(C)n1-c1cccc(C(=O)O)c1 3.12%
Nc1nnc(SCn2nnc3ccccc3c2=O)s1 -7.75%
CC(C)(C)OC(=O)N1CCC(C(=O)Nc2cccc(C(=O)NCCc3ccccc3)c2)CC1 0.242%
O=C(O)c1ccc(N/N=C/c2ccc3ncccc3c2)cc1 -58.9%
COc1cc(OC)cc(-c2c(C#Cc3ccsc3)c3cc(-c4ccc(SC)cc4)ccc3n2C)c1 6.54%
COc1ccc(-c2noc(CCC(=O)N3CCN(c4cccc(C)c4)CC3)n2)cc1 0.066%
CCCCc1ccc(NC(=S)NCCCN2CCOCC2)cc1 13.8%
Nc1cc2c(cc1Br)-c1ccc(F)cc1C2=O 7.07%
COc1cc(C(=O)CCc2ccc3c(c2)OCO3)cc(OC)c1OC -4.27%
COc1ccc(Nc2nnc(C)c3ccccc23)cc1 24.4%
CCCSc1ccc([C@H]2N[C@@](Cc3ccccc3)(C(=O)OC)[C@H]3C(=O)N(C)C(=O)[C@@H]23)cc1 1.47%
CN(CCc1ccccc1)C(=O)c1cccc(NC(=O)Cc2cccc(NC(=O)C3CCCN(C(=O)C4CCC4)C3)c2)c1 (centres undefined) -9.62%
NC(=O)c1ccc(N2CCCC2)nc1 -7.45%
COc1cc(/C=C/CNC[C@H]2O[C@@H](n3cnc(C(N)=O)n3)[C@H](O)[C@@H]2O)ccc1O -8.98%
CCN1CCC(O)(/C=C/c2ccc(C)cc2)C(C(=O)/C=C/c2ccc(C)cc2)C1 (centres undefined) -75.9%
O=C(Nc1ccn(CCCNCc2ccc3[nH]ccc3c2)c(=O)n1)OCc1ccccc1 -4.16%
CCN(CC)S(=O)(=O)c1ccc(C)c(NC(=O)COc2ccc(Br)cc2Cl)c1 -17.2%
O=C(c1ccc(CSc2ccccc2)cc1)N1CCCCCC1 61.5%
CCCCn1nc(C(=O)N2CCc3ccccc32)c2ccccc2c1=O -15.9%
C=CC[C@H](CC(=O)N(CCO)Cc1ccccc1)C(=O)N[C@@H](COC(=O)[C@@H](CC=C)Cc1ccc(F)cc1)Cc1ccccc1 8.2%
O=C(NC1CCCCCC1)c1cccnc1Sc1ccc(Cl)cc1 6.6%
CCCCNCCS(=O)(=O)NCc1ccccc1 11.7%
c1ccc2c(CSCc3nc4ccccc4[nH]3)cccc2c1 -9.4%
O=C(COC(=O)c1cccs1)NCc1cccs1 3.86%
COc1ccc(NC(=O)Nc2cccc3cccnc23)cc1 40.1%
COc1cc(O)c2c(=O)c3c(O)c(O)ccc3oc2c1OC 2.79%
Cc1ccc(Cn2c(C)c3cnn(CC(=O)NCCN4CCOCC4)c(=O)c3c2C)cc1 -2.1%
CNN/C(N=Cc1ccc([N+](=O)[O-])s1)=N\S(=O)(=O)c1cc(C)c(Cl)cc1SCc1ccccc1 -22.7%
O=C(Cc1ccc(NC(=O)C2CCCN(C(=O)C3CCCCC3)C2)cc1)Nc1cccc(C(=O)N2CCCCC2)c1 (centres undefined) 2.88%
CC(C)C[C@H]1CN([C@@H](CC(C)C)CN2CCC[C@@H]2CN2C(=O)C(=O)NC[C@@H]2Cc2ccccc2)C(=O)C(=O)N1CCc1ccccc1 2.67%
NS(=O)(=O)c1ccc(CCNC(=O)c2ccc(Cl)c(S(=O)(=O)N3CCCCCC3)c2)cc1 -34.2%
Fc1ccc2cnc(-c3ccccc3)cc2c1 63.9%
N#CC(=C1SC=CS1)c1nc(-c2ccccc2)cs1 47.6%
O=C(NN=Cc1ccccc1O)NN=Cc1ccccc1O -21.8%
CCOC(=O)C(CO)NC(=O)C1(NC(C)=O)CCCC1 (centres undefined) (Ac-[Ac5c]-[ξS]-OEt) 14.3%
CC(C)c1ccc(/C=C/C(=O)NCCCN2CCOCC2)cc1 4.51%
CC[C@]12c3[nH]c4cc(CCC(=O)N(C)C)ccc4c3CCN1C(=O)[C@@H](CC(=O)NCC13CC4CC(CC(C4)C1)C3)C[C@@H]2C(=O)N1CCN(C(=O)C2CC2)CC1 5.19%
S=C(NCc1ccc(Cl)cc1)NC1CCCCC1 -7.01%
C=CCC[C@H](Cc1ccc(F)cc1)C(=O)OC[C@@H](NC(=O)[C@@H](CC=C)CC(=O)N[C@H](CO)Cc1ccccc1)C(C)(C)C -0.905%
CC(=O)c1ccc(NC(=O)CSc2nc3ccccc3c(=O)n2CCCN2CCOCC2)cc1 14.6%
CCCOC(=O)c1[nH]c2c(c1C)C(=O)CC(c1cccs1)C2 (centres undefined) -44.3%
CN(CCc1ccccc1)C(=O)c1cccc(NC(=O)Cc2cccc(NC(=O)C3CCCN(C(=O)CCc4ccccc4)C3)c2)c1 (centres undefined) -13.3%
COc1ccc(OCc2cc(C(=O)NCC3(C)COC3)no2)c(Cl)c1 37.2%
CC(C)N(C(=O)[C@H]1C[C@H](CC(=O)NC(C)(C)C)C(=O)N2CCc3c([nH]c4ccc(Cl)cc34)[C@]12C)C(C)C -26.3%
C[C@H](O)[C@@H]1C(=O)N2CCc3ccc(N4CCOCC4)cc3[C@@H]2C[C@@H]1N(C)C(=O)C(C)(C)C 3.72%
COc1ccccc1OCc1ccc(C(=O)N2CCN(C)CC2)o1 1.8%
O=C(CSc1ccc(-c2ccco2)nn1)Nc1cccc(F)c1 13.2%
CC(C)(C)OC(=O)N(Cc1ccccc1)Cc1ccc(OCc2cccc(NC(=O)c3ccccc3)c2)cc1 -13.4%
Cc1ccc(S(=O)(=O)N2CCN(C(=O)CN3C(=O)NC(C)(c4ccc(Cl)cc4)C3=O)CC2)c(C)c1 (centres undefined) 3.72%
COc1ccc(-c2nnc3ccc(SCc4ccccc4)nn23)cc1 -5.03%
CCN(CC(=O)Nc1c(F)cccc1F)C(=O)Cc1cccs1 11.6%
CC(C)Cn1cnc2c(SCc3ccc(Cl)cc3)nc(N)nc21 12.1%
CC(=O)OC1CCC2(C)C(=CCC3C4CC(=O)N(O)C(=O)C4(C)CCC32)C1 (centres undefined) -5.88%
CCC(CO)Oc1cc(NCc2ccccc2)c2ncn(C3CCCC3)c2c1 (centres undefined) 9.77%
COc1cccc(CNC(=O)CCCC(=O)Nc2cccc([N+](=O)[O-])c2)c1 -21%
CC[C@@H](C)[C@@H]1CN([C@@H](C)CN2CCC[C@H]2CN2C(N)=NC[C@H]2C(C)C)C(=N)N1CCc1ccc(Cl)c(Cl)c1 5.32%
